This is an account of results in PubChem BioAssay (EPA / NIEHS).

Assay [1] addresses human Dopamine Transporter (DAT), SLC6A3 (gene 6531) (UniProt Q01959). The assay can be described thus: NVS_TR_hDAT: NovaScreen (NVS) Transporter Assay for human Dopamine Transporter (DAT) (AID 2283374).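 Further: activity means loss of bound radioligand signal relative to DMSO.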 In short, it runs like this: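 hDAT membranes + tritiated/iodinated radioligand, competitive displacement; 1 h; filter scintillation readout. Single conc 25 uM (duplicate), then conc-response for actives. DMSO = negative control.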

Assay [2] deals with Agonist Androgen Response Element (ARE), AR (gene 367) (UniProt P10275). Kind of assay: OT_AR_ARELUC_AG_1440: Odyssey Thera (OT) 24-hour CHO-K1 Luciferase Assay for Agonist Androgen Response Element (ARE) (AID 2283379). The procedure, abridged: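 Gain-of-signal reporter endpoint: cells (CHO-K1, hamster) are treated 24 h, luciferin/ATP reagent added, and luminescence compared with DMSO baseline.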

Assay [3] addresses Estrogen receptor beta (Homo sapiens) (UniProt Q92731). Kind of assay: OT_ER_ERbERb_1440: Odyssey Thera (OT) 24-hour HEK293T Protein-Complementation Assay for Estrogen Receptor-beta/-beta Homodimer (AID 2283380).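 Further: scored as signal increase over DMSO baseline for both agonists and antagonists.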 The procedure, abridged: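 HEK293T cells stably expressing ER beta LBD (aa 310-547) homodimer fragment-complementation reporter, dosed 24 h. Cells formaldehyde-fixed, Draq5-stained; gain in nuclear (agonist) or nuclear plus cytoplasmic (antagonist) fluorescence versus DMSO read by laser scanning cytometry.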

In assay [4] the target is Estrogen receptor (Homo sapiens) (UniProt P03372). The assay can be described thus: OT_ERa_GFPERaERE_0480: Odyssey Thera (OT) 8-hour HeLa Transcription Induction Assay for Estrogen Receptor (AID 2283381; active means hit-call score of the fitted dose curve at least 0.9, where 1 is the maximum; inactive means score below 0.9). In short, it runs like this:
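Human cervical HeLa cells were treated for 8 hours, after which ERE-driven GFP induction was measured by fluorescence microscopy; increases over DMSO baseline defined activity.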

The target is the same in assay [5]. The assay can be described thus: OT_ERa_GFPERaERE_0120: Odyssey Thera (OT) 2-hour HeLa Transcription Induction Assay for Estrogen Receptor (AID 2283382). In short, it runs like this: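 Cells (human cervical HeLa) receive compound, incubate 2 hours, then are imaged for fluorescent reporter induction. Images are quantified by high content analysis, and activity is fitted as gain of signal against DMSO.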

In assay [6] the target is Bile acid receptor (Homo sapiens) (UniProt Q96RI1). The assay can be described thus: OT_FXR_FXRSRC1_1440: Odyssey Thera (OT) 24-hour HEK293T Protein-Complementation Assay for Farnesoid X receptor/SRC-1 Co-activator (AID 2283384). The procedure, abridged:
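Measures ligand-driven FXR–SRC-1 co-activator recruitment in HEK293T via fragment complementation, fluorescence intensity at 24 h. DMSO served as negative control and baseline for gain-of-signal fitting.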

Assay [7] addresses Retinoic acid receptor RXR-alpha (Homo sapiens) (UniProt P19793). The assay can be described thus: OT_NURR1_NURR1RXRa_0480: Odyssey Thera (OT) 8-hour HEK293T Protein Complementation Assay for Nurr1/retinoid X receptor (RXR) (AID 2283385). The procedure, abridged: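 Interaction of bait and prey reconstitutes a functional reporter, whose fluorescence was measured in HEK293T cells dosed with compound for 8 hours. Signal gain relative to DMSO defined the single endpoint.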

Assay [8] has the same target. Kind of assay: OT_NURR1_NURR1RXRa_1440: Odyssey Thera (OT) 24-hour HEK293T Protein Complementation Assay for Nurr1/retinoid X receptor (RXR) (AID 2283386). In short, it runs like this: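 Steps: fragment-tagged Nurr1 and RXRα expressed in HEK293T; compounds added; after 24 h, complemented reporter quantified by fluorescence intensity; signal increase over DMSO fitted as the single endpoint.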

For assay [9], the target named is Peroxisome proliferator-activated receptor gamma (Homo sapiens) (UniProt P37231). Kind of assay: OT_PPARg_PPARgSRC1_0480: Odyssey Thera (OT) 8-hour Protein-Complementation Assay for Peroxisome Proliferator-activated Receptor Gamma / SRC-1 Co-activator (AID 2283387).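 Further: nuclear to cytoplasmic split Venus YFP fluorescence ratio reporting PPARg SRC-1 interaction.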 The procedure, abridged:
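Read-out: 488 nm N/C fluorescence ratio from complemented Venus YFP fragments, ≥350 cells per image, gain-of-signal fitted against DMSO baseline. Fusions of PPARg/SRC-1 with IFP1/IFP2 expressed transiently in HEK293T; compounds applied 8 h.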

For assay [10] the target is unchanged. Kind of assay: OT_PPARg_PPARgSRC1_1440: Odyssey Thera (OT) 24-hour Protein-Complementation Assay for Peroxisome Proliferator-activated Receptor Gamma/ SRC-1 Co-activator (AID 2283388).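 Further: nuclear to cytoplasmic ratio of reconstituted Venus YFP fluorescence in fixed imaged cells.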 The procedure, abridged:
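Protein-fragment complementation between PPARg and coactivator SRC-1 was measured by fluorescence imaging in transiently transfected HEK293T cells after 24 h treatment. Signal was quantified as N/C ratio in the 488 nm channel, with DMSO as negative control.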

Assay [11] can be described thus: CEETOX_H295R_11DCORT: CeeTox H295R High-throughput Steroidogenesis Assay for 11-Deoxycortisol (11DCORT) (AID 2283432; active means hit-call score of the fitted dose curve at least 0.9, where 1 is the maximum; inactive means score below 0.9;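 on AC50: human adrenal H295R cells prestimulated with 10 µM forskolin for 48 h; 11-deoxycortisol secreted into the medium measured by LC-MS/MS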). The conditions noted are these: actives raise or lower the signal. In short, it runs like this:
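H295R cells; 10 uM forskolin prestim 48 h; compound in 0.1% DMSO 48 h; media extracted with MTBE; 11-deoxycortisol by LC-MS/MS, 7-point standard curve; gain/loss vs DMSO baseline; viability by MTT in same wells.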

Assay [12] is described as follows: CEETOX_H295R_OHPROG: CeeTox H295R High-throughput Steroidogenesis Assay for OH-Progesterone (OHPROG) (AID 2283435; active means hit-call score of the fitted dose curve at least 0.9, where 1 is the maximum; inactive means score below 0.9;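 on AC50: human adrenal H295R cells primed 48 h with 10 µM forskolin; 17alpha-hydroxyprogesterone secreted into medium measured by HPLC-MS/MS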). To be noted: actives raise or lower the signal. In short, it runs like this: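 Steps: seed H295R cells and adhere overnight; stimulate with 10 uM forskolin for 48 h; replace with chemical-containing medium (0.1% DMSO) for 48 h; extract medium with MTBE; quantify 17alpha-hydroxyprogesterone by reverse-phase C18 HPLC-MS/MS against a 7-point curve.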

Assay [13] can be described thus: CEETOX_H295R_ANDR: CeeTox H295R High-throughput Steroidogenesis Assay for Androstenedione (ANDR) (AID 2283436; active means hit-call score of the fitted dose curve at least 0.9, where 1 is the maximum; inactive means score below 0.9;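 further: human H295R adrenal cells exposed for 48 h with androstenedione measured in medium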). The conditions noted are these: actives raise or lower the signal. In short, it runs like this: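 48 h chemical exposure, H295R cells, DMEM/F12 + ITS+ and Nu-Serum. Medium androstenedione: MTBE extraction, C18 reverse-phase HPLC, ESI+ MS/MS. Fit bidirectional vs DMSO; MTT viability in same wells.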

Assay [14] can be described thus: CEETOX_H295R_CORTIC: CeeTox H295R High-throughput Steroidogenesis Assay for Corticosterone (CORTIC) (AID 2283437; active means hit-call score of the fitted dose curve at least 0.9, where 1 is the maximum; inactive means score below 0.9;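 further: corticosterone secreted into medium quantified by mass spectrometry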). To be noted: actives raise or lower the signal. The procedure, abridged:
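48 h forskolin (10 uM) prestim, then 48 h chemical exposure, final DMSO 0.1%. Readout: corticosterone in medium by LC-MS/MS after MTBE extraction. Gain/loss fit vs DMSO; MTT viability in same wells.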

The target of assay [15] is human Serotonin Transporter (SERT), SLC6A4 (gene 6532) (UniProt P31645). The assay can be described thus: NVS_TR_hSERT: NovaScreen (NVS) Transporter Assay for human Serotonin Transporter (SERT) (AID 2283372). The procedure, abridged:
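Human platelet membrane preparation; displacement of radioligand from serotonin transporter measured after 1 h by filtration and scintillation counting. Single 25 uM duplicate screen, then concentration series for actives, with DMSO as negative baseline.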

Assay [16] addresses rat Serotonin Transporter (SERT), Slc6a4 (gene 25553) (UniProt P31652). Kind of assay: NVS_TR_rSERT: NovaScreen (NVS) Transporter Assay for rat Serotonin Transporter (SERT) (AID 2283375). The procedure, abridged: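 Filtration-based radiodetection quantified loss of specific radioligand binding in rat forebrain membranes after 1 hour of chemical exposure, relative to DMSO. Chemicals were first tested in duplicate at 25 uM.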

In assay [17] the target is human Norepinephrine Transporter (NET), SLC6A2 (gene 6530) (UniProt P23975). The assay can be described thus: NVS_TR_hNET: NovaScreen (NVS) Transporter Assay for human Norepinephrine Transporter (NET) (AID 2283377).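 Further: cell-free membrane protein extracted from CHO cells expressing human NET.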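 On AC50: displacement of radioligand from human NET seen as loss of scintillation signal.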 In short, it runs like this:
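CHO cell extracts expressing the transporter; tritiated or iodinated tracer displaced competitively; filtration plus scintillation readout at 1 h. Single-point duplicates at 25 uM, concentration series for follow-up; activity = signal drop relative to DMSO.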

The subject of assay [18] is rat Norepinephrine Transporter (NET), gene 83511. Kind of assay: NVS_TR_rNET: NovaScreen (NVS) Transporter Assay for rat Norepinephrine Transporter (NET) (AID 2283373). In short, it runs like this:
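Competitive radioligand displacement at the rat NET using forebrain membrane preparations, 1 h incubation, filter-based scintillation readout. Primary testing in duplicate at a single 25 uM concentration; confirmed actives retested across concentrations.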

Assay [19] deals with Norway rat Vesicular Monoamine Transporter (VMAT2), neurotransmitter transporter, Slc18a2 (gene 25549) (UniProt Q01827). The assay can be described thus: NVS_TR_rVMAT2: NovaScreen (NVS) Transporter Assay for Norway rat Vesicular Monoamine Transporter (VMAT2), neurotransmitter transporter (AID 2283376).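 Further: actives lower the bound radioligand signal below the DMSO level.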 The procedure, abridged:
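Filter-based scintillation counting of radioligand bound to rat forebrain-derived VMAT2 protein, cell-free, 1 h post-dose. Signal loss relative to DMSO control scored; single-concentration duplicate screen (25 uM) followed by concentration-response testing of actives.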

Several values for one entry are separate records, joined by “and”; a condition that tells them apart may be missing. Identical values can stand only once. Results filed as inconclusive are left out. Some compounds were tested as several samples or in several runs, with calls that do not always agree. Activity calls are given as the source filed them. How the source made its calls, unless noted: active means hit-call score of the fitted dose curve at least 0.9, where 1 is the maximum; inconclusive means response in the unintended direction; inactive means score below 0.9.

Chain of Estrogen receptor beta (Homo sapiens) (Q92731 whole entry, looked up, the tested form may be a part): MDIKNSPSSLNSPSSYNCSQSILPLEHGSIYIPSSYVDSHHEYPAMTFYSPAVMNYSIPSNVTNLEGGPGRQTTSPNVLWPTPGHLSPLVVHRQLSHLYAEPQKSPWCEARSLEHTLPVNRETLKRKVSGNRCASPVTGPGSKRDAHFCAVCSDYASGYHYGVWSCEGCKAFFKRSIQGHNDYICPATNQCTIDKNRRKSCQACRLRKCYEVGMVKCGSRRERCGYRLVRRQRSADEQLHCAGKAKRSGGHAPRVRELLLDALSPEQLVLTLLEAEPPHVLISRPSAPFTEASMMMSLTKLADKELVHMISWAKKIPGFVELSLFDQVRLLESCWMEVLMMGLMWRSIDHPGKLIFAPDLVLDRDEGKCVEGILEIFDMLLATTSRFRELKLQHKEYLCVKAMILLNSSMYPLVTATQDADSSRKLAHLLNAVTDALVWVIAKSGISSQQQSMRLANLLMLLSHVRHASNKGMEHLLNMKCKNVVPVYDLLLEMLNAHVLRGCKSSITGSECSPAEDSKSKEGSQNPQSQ
Chain of Peroxisome proliferator-activated receptor gamma (Homo sapiens) (P37231 whole entry, looked up, the tested form may be a part): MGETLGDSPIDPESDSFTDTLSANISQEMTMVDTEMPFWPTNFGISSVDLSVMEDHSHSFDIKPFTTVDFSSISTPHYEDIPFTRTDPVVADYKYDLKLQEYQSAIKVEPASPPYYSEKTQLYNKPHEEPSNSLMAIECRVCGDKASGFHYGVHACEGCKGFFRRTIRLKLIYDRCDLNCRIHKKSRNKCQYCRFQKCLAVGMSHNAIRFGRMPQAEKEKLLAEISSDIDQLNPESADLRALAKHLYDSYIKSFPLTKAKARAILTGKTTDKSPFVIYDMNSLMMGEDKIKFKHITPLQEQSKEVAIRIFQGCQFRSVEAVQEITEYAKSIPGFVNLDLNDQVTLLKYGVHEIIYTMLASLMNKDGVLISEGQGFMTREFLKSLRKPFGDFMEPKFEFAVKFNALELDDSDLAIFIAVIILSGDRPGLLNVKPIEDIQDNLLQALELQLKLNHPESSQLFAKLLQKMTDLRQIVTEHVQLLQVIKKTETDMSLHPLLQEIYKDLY
Chain of human Dopamine Transporter (DAT), SLC6A3 (gene 6531) (Q01959 whole entry, looked up): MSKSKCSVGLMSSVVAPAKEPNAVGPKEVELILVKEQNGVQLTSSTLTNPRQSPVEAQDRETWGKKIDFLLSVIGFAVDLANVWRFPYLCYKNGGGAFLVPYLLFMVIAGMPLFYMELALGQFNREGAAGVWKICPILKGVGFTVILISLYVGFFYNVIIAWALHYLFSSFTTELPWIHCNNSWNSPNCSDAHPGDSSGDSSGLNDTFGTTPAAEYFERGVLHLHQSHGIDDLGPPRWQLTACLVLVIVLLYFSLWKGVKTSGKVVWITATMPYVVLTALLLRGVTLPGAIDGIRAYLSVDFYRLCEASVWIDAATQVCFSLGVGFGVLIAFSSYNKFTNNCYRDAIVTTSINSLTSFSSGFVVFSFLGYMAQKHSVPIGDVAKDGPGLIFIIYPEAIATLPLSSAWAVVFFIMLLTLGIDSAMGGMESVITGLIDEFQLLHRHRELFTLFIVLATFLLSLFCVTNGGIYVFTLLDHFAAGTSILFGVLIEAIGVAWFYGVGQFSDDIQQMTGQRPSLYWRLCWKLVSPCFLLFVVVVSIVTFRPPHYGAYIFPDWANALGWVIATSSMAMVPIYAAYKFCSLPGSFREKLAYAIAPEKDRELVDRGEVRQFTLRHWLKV
Chain of human Norepinephrine Transporter (NET), SLC6A2 (gene 6530) (P23975 whole entry, looked up): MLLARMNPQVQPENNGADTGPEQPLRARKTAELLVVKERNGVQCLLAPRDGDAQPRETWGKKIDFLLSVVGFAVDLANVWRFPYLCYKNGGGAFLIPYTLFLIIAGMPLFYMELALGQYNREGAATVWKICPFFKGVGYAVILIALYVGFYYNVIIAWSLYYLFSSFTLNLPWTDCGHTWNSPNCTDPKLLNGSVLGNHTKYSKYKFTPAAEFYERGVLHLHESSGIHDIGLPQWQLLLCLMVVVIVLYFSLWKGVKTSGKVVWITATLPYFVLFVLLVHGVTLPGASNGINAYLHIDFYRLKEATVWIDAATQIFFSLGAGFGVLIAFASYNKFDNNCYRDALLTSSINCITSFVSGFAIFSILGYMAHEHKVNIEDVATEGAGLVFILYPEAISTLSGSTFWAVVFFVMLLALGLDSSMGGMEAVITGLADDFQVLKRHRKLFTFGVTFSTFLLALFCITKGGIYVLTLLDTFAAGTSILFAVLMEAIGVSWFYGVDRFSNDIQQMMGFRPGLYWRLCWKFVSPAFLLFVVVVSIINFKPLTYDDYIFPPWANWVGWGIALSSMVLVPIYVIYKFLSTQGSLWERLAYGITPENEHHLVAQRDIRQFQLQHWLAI
Chain of Estrogen receptor (Homo sapiens) (P03372 whole entry, looked up): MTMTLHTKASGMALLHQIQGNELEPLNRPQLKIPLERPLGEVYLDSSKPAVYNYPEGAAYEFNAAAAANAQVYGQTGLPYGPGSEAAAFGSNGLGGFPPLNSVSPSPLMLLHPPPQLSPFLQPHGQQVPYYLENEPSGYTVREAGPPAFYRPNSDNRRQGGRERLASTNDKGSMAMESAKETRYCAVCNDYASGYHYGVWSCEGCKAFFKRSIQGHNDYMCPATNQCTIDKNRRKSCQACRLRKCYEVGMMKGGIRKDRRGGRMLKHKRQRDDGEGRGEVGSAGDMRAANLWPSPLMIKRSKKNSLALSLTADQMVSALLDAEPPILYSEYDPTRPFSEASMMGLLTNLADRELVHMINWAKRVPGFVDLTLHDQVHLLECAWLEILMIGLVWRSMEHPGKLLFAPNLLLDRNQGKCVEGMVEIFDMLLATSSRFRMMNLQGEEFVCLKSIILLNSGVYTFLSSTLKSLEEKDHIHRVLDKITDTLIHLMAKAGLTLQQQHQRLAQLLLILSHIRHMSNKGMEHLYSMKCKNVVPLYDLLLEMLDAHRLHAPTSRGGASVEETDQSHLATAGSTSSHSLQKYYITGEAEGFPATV
Chain of Retinoic acid receptor RXR-alpha (Homo sapiens) (P19793 whole entry, looked up): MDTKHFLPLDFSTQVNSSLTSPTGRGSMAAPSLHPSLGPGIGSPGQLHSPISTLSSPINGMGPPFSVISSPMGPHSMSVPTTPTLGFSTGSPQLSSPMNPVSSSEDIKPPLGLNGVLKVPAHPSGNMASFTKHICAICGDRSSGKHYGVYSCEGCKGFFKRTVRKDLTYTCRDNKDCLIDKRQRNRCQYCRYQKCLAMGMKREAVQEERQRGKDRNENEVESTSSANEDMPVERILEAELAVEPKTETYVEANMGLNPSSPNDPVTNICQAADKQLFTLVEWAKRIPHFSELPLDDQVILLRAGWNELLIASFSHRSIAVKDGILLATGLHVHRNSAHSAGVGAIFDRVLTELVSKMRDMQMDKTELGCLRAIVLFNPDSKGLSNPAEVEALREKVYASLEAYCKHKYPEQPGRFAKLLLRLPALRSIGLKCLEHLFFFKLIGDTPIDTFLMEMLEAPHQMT
Chain of Norway rat Vesicular Monoamine Transporter (VMAT2), neurotransmitter transporter, Slc18a2 (gene 25549) (Q01827 whole entry, looked up): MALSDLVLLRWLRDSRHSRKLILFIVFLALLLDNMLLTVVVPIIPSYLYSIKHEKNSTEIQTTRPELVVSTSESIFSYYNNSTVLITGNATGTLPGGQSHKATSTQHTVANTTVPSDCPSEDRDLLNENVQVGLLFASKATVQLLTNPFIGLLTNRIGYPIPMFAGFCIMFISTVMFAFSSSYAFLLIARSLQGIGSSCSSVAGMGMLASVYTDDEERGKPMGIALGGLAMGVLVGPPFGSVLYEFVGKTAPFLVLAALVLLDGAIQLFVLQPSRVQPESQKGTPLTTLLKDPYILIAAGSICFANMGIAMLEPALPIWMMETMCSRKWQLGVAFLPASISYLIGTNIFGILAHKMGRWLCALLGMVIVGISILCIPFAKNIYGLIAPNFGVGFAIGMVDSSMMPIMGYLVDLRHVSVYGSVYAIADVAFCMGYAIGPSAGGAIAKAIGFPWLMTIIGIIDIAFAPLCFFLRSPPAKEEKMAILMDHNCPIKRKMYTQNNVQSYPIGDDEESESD
Chain of Bile acid receptor (Homo sapiens) (Q96RI1 whole entry, looked up, the tested form may be a part): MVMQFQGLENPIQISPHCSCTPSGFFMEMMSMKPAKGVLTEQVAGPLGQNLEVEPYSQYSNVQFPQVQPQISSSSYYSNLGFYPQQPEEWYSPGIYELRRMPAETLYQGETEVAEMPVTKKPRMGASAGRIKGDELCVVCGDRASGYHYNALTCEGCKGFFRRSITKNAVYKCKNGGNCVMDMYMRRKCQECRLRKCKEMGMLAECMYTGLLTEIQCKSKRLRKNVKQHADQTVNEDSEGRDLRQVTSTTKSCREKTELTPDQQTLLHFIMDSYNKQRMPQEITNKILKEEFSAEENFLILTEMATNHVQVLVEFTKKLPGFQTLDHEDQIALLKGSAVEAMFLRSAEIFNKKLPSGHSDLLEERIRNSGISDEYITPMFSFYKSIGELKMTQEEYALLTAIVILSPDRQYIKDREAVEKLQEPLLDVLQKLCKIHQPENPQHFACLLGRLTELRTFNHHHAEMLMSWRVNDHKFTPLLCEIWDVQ
Chain of rat Serotonin Transporter (SERT), Slc6a4 (gene 25553) (P31652 whole entry, looked up): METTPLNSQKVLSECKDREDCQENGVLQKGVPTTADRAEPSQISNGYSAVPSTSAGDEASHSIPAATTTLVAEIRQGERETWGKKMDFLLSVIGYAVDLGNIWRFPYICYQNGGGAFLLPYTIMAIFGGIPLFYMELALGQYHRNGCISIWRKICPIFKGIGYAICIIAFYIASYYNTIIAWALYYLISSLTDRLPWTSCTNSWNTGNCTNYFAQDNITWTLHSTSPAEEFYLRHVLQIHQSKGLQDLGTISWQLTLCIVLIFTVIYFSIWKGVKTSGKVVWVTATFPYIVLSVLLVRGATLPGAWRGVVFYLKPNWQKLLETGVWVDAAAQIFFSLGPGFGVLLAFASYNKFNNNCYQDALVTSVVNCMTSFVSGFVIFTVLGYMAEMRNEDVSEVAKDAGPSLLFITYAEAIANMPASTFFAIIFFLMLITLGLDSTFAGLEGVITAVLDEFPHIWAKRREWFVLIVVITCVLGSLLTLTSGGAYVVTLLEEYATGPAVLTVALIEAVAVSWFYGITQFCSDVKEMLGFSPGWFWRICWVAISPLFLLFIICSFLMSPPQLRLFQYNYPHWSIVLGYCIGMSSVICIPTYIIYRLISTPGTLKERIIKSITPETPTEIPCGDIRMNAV

With `CCC(C)(C)C(=O)OC1=C(c2ccc(Cl)cc2Cl)C(=O)OC12CCCCC2`, the outcome in [1], in assay [2], in assay [3], in assay [4], in assay [5] and in assay [7] was inactive. The result in assay [9], in assay [13] and in assay [14] was inactive. Further, the AC50 is 41 µM (active) in assay [6]; 33 µM (active) and 70.8 µM (active) in [8]; 16 µM (active) in assay [9]; 38.7 µM (active) and 50 µM (active) in assay [10]; 1.11 µM (active) in assay [11]; 2.29 µM (active) in assay [12].
With `CCC(C)Nc1c([N+](=O)[O-])cc(C(C)(C)C)cc1[N+](=O)[O-]` (configuration not stated), the AC50 was 8.98 µM (active) in assay [1]; 38.5 µM (active) in [3]; 12.2 µM (active) in assay [5]; 84.6 µM (active) and 73.7 µM (active) in assay [7]; 83.6 µM (active) in assay [8]; 74.6 µM (active) in assay [11]. The AC50 in [12] is 71.7 µM (active). The call in assay [4], in assay [8], in assay [9], in assay [10] and in assay [14] was inactive.
As to `CCN(CC)C(=O)SCc1ccc(Cl)cc1`, the AC50 in [1] is 7.71 µM (active); in [11] it was 24.6 µM (active). Also, the outcome in assay [4], in assay [5], in assay [6], in assay [7], in assay [9] and in assay [10] was inactive. Also, the molecule was classed as inactive in assay [12] and in assay [14].
On to `N#Cc1c(Cl)c(Cl)c(Cl)c(C#N)c1Cl`, for which the molecule was classed as inactive in assay [15], in assay [4], in assay [5], in assay [9], in assay [10] and in assay [11]. Further, the call in assay [12] and in assay [14] was inactive. Besides, the AC50 in assay [16] was 8.2 µM (active); in [3] it was 0.338 µM (active); in [7], 76.5 nM (active).
Take `O=S1OCC2C(CO1)C1(Cl)C(Cl)=C(Cl)C2(Cl)C1(Cl)Cl` (configuration not stated): the AC50 in [1] is 10.9 µM (active). The outcome in assay [4], in [5], in assay [9] and in assay [10] was inactive.
For the molecule `CC1(C)C(C=C(Cl)Cl)C1C(=O)OC(C#N)c1ccc(F)c(Oc2ccccc2)c1` (configuration not stated), in assay [1], the AC50 was 2.03 µM (active). The molecule was classed as inactive in assay [3], in assay [4], in [5], in assay [7], in assay [9] and in [10]. The molecule was called inactive in assay [11], in [12] and in assay [14].
For `ClC1C(Cl)C(Cl)C(Cl)C(Cl)C1Cl` (configuration not stated), the AC50 in assay [1] was 5.04 µM (active) and 18.5 µM (active) and 14.4 µM (active). Besides, the molecule was called inactive in [3], in [6], in [7], in assay [8], in assay [9] and in assay [10].
Take `O=S(=O)(O)C(F)(F)C(F)(F)C(F)(F)C(F)(F)C(F)(F)C(F)(F)C(F)(F)C(F)(F)F`: the outcome in assay [17], in assay [7], in [8], in [9] and in assay [10] was inactive.
With `Oc1ccc(Cl)cc1Cc1ccccc1`, the AC50 in [18] is 18.6 µM (active) [middle of 6 runs]; in assay [1] it was 3.69 µM (active) [middle of 8 runs]; in assay [19] it was 13.8 µM (active); in [17] it was 3.98 µM (active) [middle of 6 runs]; in assay [3], 12 µM (active); in assay [11], 77.7 µM (active). Also, the AC50 in assay [13] was 78 µM (active). Moreover, the outcome in assay [16], in assay [19], in [2], in [7], in [8] and in [9] was inactive. Besides, the call in assay [10] and in [14] was inactive.
With `O=C(Nc1ccccc1)Nc1cnns1`, in assay [19], the AC50 was 5.31 µM (active). The molecule was called inactive in [3], in assay [4], in assay [5], in assay [6], in assay [9] and in [10].

The term AC50 denotes the midpoint of the concentration-response curve, whichever way the signal moves.
